# According to the supplement of paper PMC8728848:
# Shown is part of a subset that was picked to be rich in the strongest signals.
# B1: Surfactant Protein D (Human); Neck + Carbohydrate Recognition Domain (NCRD) (Homo sapiens) (protein)
# chain: MLLFLLSALVLLTQPLGYLEAEMKTYSHRTMPSACTLVMCSSVESGLPGRDRDGREGPRGEKGDPGLPGAAGQAGMPGQAGPVGPKGDNGSVGEPGPKGDTGPSGPPGPPGVPGPAGREGALGKQGNIGPQGKPGPKGEAGPKGEVGAPGMQGSAGARGLAGPKGERGVPGERGVPGNTGAAGSAGAMGPQGSPGARGPPGLKGDKGIPGDKGAKGESGLPDVASLRQQVEALQGQVQHLQAAFSQYKKVELFPNGQSVGEKIFKTAQFVKPFTEAQLLCTQAGGQLASPRSAAENAALQQLVVAKNEAAFLSMTDSKTEGKFTYPTGESLVYSNWAPGEPNDDGGSEDCVEIFTNGKWNDKACGEKRLVVCEF
# Key:
# Test in all cases: glycan array binding signal (z-score within array); higher = stronger binding
# Details in all cases: glycan notation: IUPAC condensed, linker removed; mutation: R343K
# [1] = target: Fuc(a1-2)Gal
# Method in brief: (§1)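 The binding signal is a Z-score computed within each array and averaged over linkers. Arrays of the same protein sequence at different concentrations or buffers were also averaged together. Data originate from 3228 arrays in the Consortium for Functional Glycomics database, kept only where the protein sequence was available.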
# [2] = target: Fuc(a1-2)Gal(b1-4)GlcNAc(b1-3)Gal(b1-4)GlcNAc(b1-3)Gal(b1-4)GlcNAc
# Method in brief: as §1
# [3] = target: Fuc(a1-2)[GalNAc(b1-3)]Gal
# Method in brief: as §1
# [4] = target: Fuc(a1-3)[Gal(b1-4)]GlcNAc(b1-2)Man(a1-6)[Gal(b1-4)GlcNAc(b1-2)Man(a1-3)]Man(b1-4)GlcNAc(b1-4)GlcNAc
# Method in brief: as §1
# [5] = target: Fuc(a1-3)[Gal(b1-4)]GlcNAc(b1-4)Gal(b1-4)[Fuc(a1-3)]GlcNAc
# Method in brief: as §1
# [6] = target: Gal(b1-3)GalNAc(b1-3)Gal(a1-4)Gal(b1-4)Glc
# Method in brief: as §1
# [7] = target: Gal(b1-4)GalNAc(a1-3)[Fuc(a1-2)]Gal(b1-4)GlcNAc
# Method in brief: as §1
# [8] = target: Gal(b1-4)GlcNAc(a1-6)Gal(b1-4)GlcNAc
# Method in brief: as §1
# [9] = target: Gal(b1-4)GlcNAc(b1-6)GalNAc
# Method in brief: as §1
# [10] = target: Gal3S(b1-3)GlcNAc
# Method in brief: as §1
# [11] = target: Gal3S(b1-3)[Fuc(a1-4)]GlcNAc
# Method in brief: as §1
# [12] = target: Glc(b1-4)Glc
# Method in brief: as §1
# [13] = target: GlcA(b1-6)Gal
# Method in brief: as §1
# [14] = target: GlcNAc(b1-2)Gal(b1-3)GalNAc
# Method in brief: as §1
# [15] = target: Man(a1-2)Man(a1-3)[Man(a1-2)Man(a1-6)]Man
# Method in brief: as §1
# [16] = target: Man(a1-2)Man(a1-3)[Man(a1-2)Man(a1-6)]Man(a1-6)[Man(a1-2)Man(a1-2)Man(a1-3)]Man
# Method in brief: as §1
# [17] = target: Man(a1-2)Man(a1-3)[Man(a1-6)]Man(a1-6)[Man(a1-2)Man(a1-3)]Man(b1-4)GlcNAc(b1-4)GlcNAc
# Method in brief: as §1
# [18] = target: Man(a1-3)[Man(a1-6)]Man(a1-6)[Man(a1-2)Man(a1-3)]Man(b1-4)GlcNAc(b1-4)GlcNAc
# Method in brief: as §1
# [19] = target: Man(a1-3)[Man(a1-6)]Man(a1-6)[Man(a1-3)]Man
# Method in brief: as §1
# [20] = target: Neu5Ac(a2-3)Gal(b1-3)GalNAc(b1-3)Gal(a1-4)Gal(b1-4)Glc
# Method in brief: as §1
# [21] = target: Neu5Ac(a2-3)Gal(b1-3)GalNAc6S
# Method in brief: as §1
# [22] = target: Neu5Ac(a2-3)Gal(b1-3)GlcNAc
# Method in brief: as §1
# [23] = target: Neu5Ac(a2-3)Gal(b1-4)GlcNAc(b1-3)Gal(b1-4)GlcNAc(b1-3)Gal(b1-4)GlcNAc
# Method in brief: as §1
# [24] = target: Neu5Ac(a2-6)GalNAc(b1-4)GlcNAc
# Method in brief: as §1
# [25] = target: Neu5Ac9Ac(a2-6)Gal(b1-4)GlcNAc
# Method in brief: as §1
# [26] = target: Neu5Gc(a2-6)Gal(b1-4)GlcNAc
# Method in brief: as §1
binder,measurement,setting,value
B1,glycan array binding signal (z-score),[1],-0.147
same,glycan array binding signal (z-score),[2],-0.143
same,glycan array binding signal (z-score),[3],-0.145
same,glycan array binding signal (z-score),[4],-0.147
same,glycan array binding signal (z-score),[5],-0.157
same,glycan array binding signal (z-score),[6],-0.147
same,glycan array binding signal (z-score),[7],-0.145
same,glycan array binding signal (z-score),[8],-0.153
same,glycan array binding signal (z-score),[9],-0.151
same,glycan array binding signal (z-score),[10],-0.155
same,glycan array binding signal (z-score),[11],-0.153
same,glycan array binding signal (z-score),[12],-0.153
same,glycan array binding signal (z-score),[13],-0.146
same,glycan array binding signal (z-score),[14],-0.159
same,glycan array binding signal (z-score),[15],5.42
same,glycan array binding signal (z-score),[16],10.9
same,glycan array binding signal (z-score),[17],5.1
same,glycan array binding signal (z-score),[18],7.96
same,glycan array binding signal (z-score),[19],5.92
same,glycan array binding signal (z-score),[20],-0.155
same,glycan array binding signal (z-score),[21],-0.156
same,glycan array binding signal (z-score),[22],-0.142
same,glycan array binding signal (z-score),[23],-0.143
same,glycan array binding signal (z-score),[24],-0.155
same,glycan array binding signal (z-score),[25],-0.15
same,glycan array binding signal (z-score),[26],-0.155
